PubChem BioAssay (NCI)
Compounds without any hit were thinned out: in the full panel of roughly 79,000, 15% have a hit. Cut-off read from the data, not from the text of the source: active = growth inhibition above about 70%; inactive = the rest.

Columns and labels:
[1] = NCI Yeast Anticancer Drug Screen. Data for the rad50 strain (AID 155);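 note: 0% = growth of vehicle-only cultures of the same strain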; conditions: S. cerevisiae rad50 strain growth inhibition, hits give high values; at 50.0 µM unless noted
How it was run: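 Compounds were tested on a yeast strain with an engineered DNA damage repair alteration; the reported value is growth inhibition normalised to vehicle treatment.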

[2] = NCI Yeast Anticancer Drug Screen. Data for the mec2-1 strain (AID 157); conditions: S. cerevisiae mec2-1 strain, hits give high values; at 50.0 µM unless noted
How it was run: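 Test agents were screened against the mec2-1 yeast strain, with defined DNA repair or cell cycle alteration. Growth was scored as inhibition against vehicle-only controls.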

[3] = NCI Yeast Anticancer Drug Screen. Data for the sgs1 mgt1 strain (AID 161);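 note: 0% = growth of cultures given vehicle only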; conditions: S. cerevisiae sgs1 mgt1 strain, hits give high values; at 50.0 µM unless noted
How it was run: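 Mutant yeast exposed to compound; growth scored against vehicle-only wells.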

[4] = NCI Yeast Anticancer Drug Screen. Data for the cln2 rad14 strain (AID 165);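 note: 0% = growth equal to vehicle treated cultures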; conditions: S. cerevisiae cln2 rad14 strain, hits give high values; at 50.0 µM unless noted
How it was run: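 Growth of compound-exposed yeast (cln2 rad14 genotype) measured and expressed as inhibition relative to vehicle.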

[5] = NCI Yeast Anticancer Drug Screen. Data for the bub3 strain (AID 167); conditions: S. cerevisiae bub3 mutant strain, hits give high values; at 50.0 µM unless noted
How it was run: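 Growth of a checkpoint-deficient yeast mutant is measured after compound exposure. Values represent inhibition relative to vehicle.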

[6] = NCI Yeast Anticancer Drug Screen. Data for the mlh1 rad18 strain (AID 175); conditions: S. cerevisiae mlh1 rad18 strain growth inhibition, hits give high values; at 50.0 µM unless noted
How it was run: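 In this whole-cell yeast screen, a strain with altered DNA damage repair is challenged with compound, and its growth is measured against matched vehicle-treated controls.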

Measured: growth inhibition

CCCOC(=O)N(C)c1ccccc1
inactive: [1] 17.8% | [2] -10.3% | [3] 2.95% | [4] -32.3% | [5] -22.6% | [6] -2.1%

CCC(C)C/C(C)=N/Nc1ccc([N+](=O)[O-])cc1[N+](=O)[O-] (stereo not drawn)
inactive: [1] -0.4% | [2] 7.85% | [3] 0.65% | [4] -16.4% | [5] 12.7% | [6] -6.25%

O=C(O)C(C(=O)N(c1ccccc1)c1ccccc1)c1ccccc1 (stereo not drawn)
inactive: [1] 9.8% | [2] -1.05% | [3] 21.5% | [4] -51.9% | [5] 18.7% | [6] 9.75%

O=C(Nc1cc(Cl)c(Cl)cc1Cl)C(=O)C(C(=O)c1ccc(Cl)c(Cl)c1)C1OC(=O)c2ccccc21 (stereo not drawn)
inactive: [1] 19.4% | [2] 8.55% | [3] 0.55% | [4] 27% | [5] 4.05% | [6] 22.6%

C=C(C)[C@H]1CC(=O)[C@@]2(C)C[C@H]3O[C@]3(C)CC/C=C(\C)CC[C@H]12
inactive: [1] 20.2% | [2] 14.4% | [3] 33.2% | [4] 15.1% | [5] 31.1% | [6] 51.5%

CCCSc1ncnc2nc[nH]c12
inactive: [1] 23.6% | [2] -1% | [3] 9.7% | [4] -15.1% | [5] -13.7% | [6] 16.9%

O=C(/C=C/c1ccccc1)c1ccc(I)cc1
inactive: [1] 11.7% | [2] -1.25% | [3] 9.6% | [4] -8.2% | [5] 5.25% | [6] 1.5%

CN1C(=O)N(C)C2(O)c3ccccc3C(=O)C12O (stereo not drawn)
inactive: [1] 14.6% | [2] 2.9% | [3] 18.9% | [4] 15% | [5] 19.8% | [6] 38.9%

Nc1sc(=S)[nH]c1-c1ccccc1
inactive: [1] 20.1% | [2] 10.7% | [3] -24.9% | [4] -30.8% | [5] -11% | [6] 11.1%

C/C(=N/N)c1ccc2[nH]c3c(C)cc([N+](=O)[O-])c(C)c3c2c1
inactive: [1] 16.9% | [2] -6.9% | [3] -22.9% | [4] 13.7% | [5] 3.65% | [6] 6.35%

CC1=C(C)CC2(CCCCC2=O)S(=O)C1 (stereo not drawn)
inactive: [1] -34.8% | [2] -28.8% | [3] -9.85% | [4] 11.1% | [5] 15.8% | [6] 2.55%

CCNC(=O)c1ccccc1N=NN(C)C
inactive: [1] -1.15% | [2] 25.4% | [3] -0.65% | [4] 5.65% | [5] 5% | [6] 21.9%

CC(C)c1ccccc1NC(=O)CCC(=O)NN
inactive: [1] -11.1% | [2] -7.95% | [3] -7.95% | [4] 6.1% | [5] -17.8% | [6] -11.7%

CNC(=O)OCc1cc(C)cc(C)c1-c1ccco1
inactive: [1] -4.95% | [2] -9.15% | [3] 28.4% | [4] 4% | [5] 10.3% | [6] 7.05%

Cc1c(C(=O)C/C(=N/NC(=O)C[n+]2ccccc2)C(=O)Nc2ccccc2)[n+](=O)c2ccccc2n1O
inactive: [1] -37.5% | [2] 0.2% | [3] -40.7% | [4] -0.7% | [5] -15.2% | [6] -31.4%

Cc1ccc(C)c(NC(=O)NC(C)(C)C)c1
inactive: [1] -0.2% | [2] -22.4% | [3] -2.7% | [4] -55.1% | [5] -5.65% | [6] -4.5%

COc1ccccc1-n1c(=O)c(N=Nc2ccc(Br)cc2)c(O)n(-c2ccccc2C)c1=S
inactive: [1] 49.1% | [2] 0.85% | [3] 44.7% | [4] -11.1% | [5] -2.45% | [6] 17.6%

CCCc1cc(Cl)ccc1OCC(=O)O
inactive: [1] 32.4% | [2] 18.9% | [3] 14.1% | [4] 11.6% | [5] 20.5% | [6] 10.3%

Oc1[nH]c2ccccc2c1N=NC(=S)Nc1ccccc1
inactive: [1] 12.6% | [2] 2.5% | [3] -2.3% | [4] -13.1% | [5] -11.4% | [6] -4.75%

O=C(O)COc1ccc(NC(=O)COc2ccc(Cl)c(Cl)c2)cc1
inactive: [1] 8.8% | [2] -10% | [3] -28.9% | [4] -30.1% | [5] 2.75% | [6] 15.1%

OCCN/N=C/c1ccncc1
inactive: [1] -4.35% | [2] -52.2% | [3] -20.2% | [4] 15.2% | [5] -14.3% | [6] 23.8%

O=C(O)c1nc2cn1/C=C\C=NCC1=CN3C=CC=NC3(C(=O)O)N1C2 (stereo not drawn)
inactive: [1] -14.6% | [2] -2.95% | [3] -12.4% | [4] -43.2% | [5] 1.05% | [6] -18.9%

Cc1cc(C)c(C(=O)c2cccc(C)c2C(=O)O)c(C)c1
inactive: [1] 4% | [2] -20.8% | [3] 7.85% | [4] 14.1% | [5] 9.85% | [6] 18%

NC1CCC(C2CCC(N)CC2)CC1 (stereo not drawn)
inactive: [1] 17.1% | [2] 20.6% | [3] 3.7% | [4] -53% | [5] -6.45% | [6] -13.7%

c1ccc(C2(c3ccc(C4(c5ccccc5)Oc5ccccc5S4)[nH]3)Oc3ccccc3S2)cc1 (stereo not drawn)
inactive: [1] 20.4% | [2] -12.2% | [3] -4.4% | [4] 11.6% | [5] -16.7% | [6] 20.2%

O=C1C(CN2CCCC2)CCCC1CN1CCCC1 (stereo not drawn)
inactive: [1] -3.2% | [2] -29.4% | [3] -40.1% | [4] 2.15% | [5] 7.3% | [6] -10.1%

CCCCCCCCCCCCCCCOc1ccc(OCCCCCCCCCCCC)cc1
inactive: [1] 37.8% | [2] -6.3% | [3] 16.4% | [4] -33% | [5] 4.25% | [6] 11.8%

C=CCSCc1ccccc1
inactive: [1] 4.55% | [2] 2.95% | [3] -13.6% | [4] 3.8% | [5] -2.15% | [6] 19.7%

CC(CO)Cc1ccccc1 (stereo not drawn)
inactive: [1] -1.85% | [2] -12.8% | [3] -11.2% | [4] 7.45% | [5] -3.7% | [6] -9.7%

O=S(=O)(N/N=C1\CC2CCC1C2)c1ccccc1 (stereo not drawn)
inactive: [1] -7.05% | [2] -16.1% | [3] -16.9% | [4] 27.8% | [5] 21.4% | [6] 4.4%

CO[C@H]1C[C@H](n2cc(C)c(=O)[nH]c2=O)O[C@@H]1CO
inactive: [1] -6.55% | [2] -9.75% | [3] -39.9% | [4] -10.7% | [5] -9.3% | [6] -25.8%

COC1/C=C/OC2(C)Oc3c(C)c(O)c4c(O)c(c(C5SCCS5)c(O)c4c3C2=O)NC(=O)C(C)=C/C=C\C(C)C(O)C(C)C2OC(C)(C)OC(C1C)C2C (stereo not drawn)
inactive: [1] 2.15% | [2] 33% | [3] 22.8% | [4] 15.6% | [5] 14.4% | [6] 38%

Cc1cc(=O)oc2c(C)c(OCCCOc3ccc4c(C)cc(=O)oc4c3C)ccc12
inactive: [1] -29.8% | [2] -15.6% | [3] -6.1% | [4] 11.1% | [5] -30.8% | [6] -34.3%

CC(C)(O)CCO
inactive: [1] -38.4% | [2] -40.4% | [3] -17.4% | [4] -10.7% | [5] -25.9% | [6] -33.1%

N#Cc1cc2c(N)ncnc2nc1N1CCCC1
inactive: [1] -43.7% | [2] -61.8% | [3] -13.3% | [4] -2.25% | [5] 5.35% | [6] -26.2%

CCN(CC)CCCCCCNc1cc(O)cc2cccnc12
inactive: [1] 18.5% | [2] 30.8% | [3] 44% | [4] 8.45% | [5] 11.4% | [6] 14.4%

O=[N+]([O-])c1ccccc1S(=O)(=O)c1cccc2c1NCCC2
inactive: [1] 33.8% | [2] 12.3% | [3] 33.5% | [4] 31.4% | [5] 48% | [6] 46.9%

C[N+]1(C2C=CCC(c3ccccc3)C2[N+](=O)[O-])CCCC1 (stereo not drawn)
inactive: [1] 27.2% | [2] 9.95% | [3] 35.5% | [4] 15.2% | [5] -3.6% | [6] 10.9%
